Common to all, as to experiment: NCI-60 one-dose screen, 48 h (100 = growth as untreated, 0 = no growth, -100 = all killed)
Holding throughout (conditions): 10 µM unless noted

In experiment [1] the test system is NCI-H23 lung.
The test system of experiment [2] is NCI-H226 lung.
In experiment [3] the test system is NCI-H322M lung.
The test system of experiment [4] is NCI-H460 lung.
For experiment [5], the system named is HOP-92 NSCLC.
The subject of experiment [6] is NCI-H522 lung.
Experiment [7] has as its system A549/ATCC NSCLC.
Experiment [8] relates to 786-0 renal.
In experiment [9] the test system is COLO 205 colon.
Experiment [10] deals with DU-145 prostate.
The test system of experiment [11] is K-562 leukemia.
The test system of experiment [12] is MALME-3M melanoma.
Experiment [13] relates to MDA-MB-231 breast.
For experiment [14], the system named is RXF 393 renal.
In experiment [15] the test system is SF-268 CNS.
Experiment [16] concerns SF-295 CNS.
For experiment [17], the system named is SF-539 CNS.
The test system of experiment [18] is UACC-257 melanoma.
The subject of experiment [19] is M14 melanoma.

Growth data for six compounds are collected here from PubChem BioAssay (NCI).

SMILES strings stand for the structures. Several values for one entry are separate records, joined by “and”; a condition that tells them apart may be missing. Equal values may be shown once. About 83,000 compounds went through this panel and 20% of them were active in at least one assay; those are over-represented in the sample as a whole.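 Percent growth is the endpoint: 0 to 100 indicates growth inhibition (40 means 60% inhibition), 0 means no net growth, and negative values indicate cell death.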 Activity calls are given as the source filed them. The calls were made as follows: active = growth percent below 10; inactive = the rest.

Turning to `Oc1cccnc1CN1CCOCC1`, the growth in experiment [1] is 110% (inactive) and 95.7% (inactive); in [2], 99.1% (inactive) and 95.7% (inactive); in [3], 98.3% (inactive) and 102% (inactive); in experiment [4] it was 114% (inactive) and 109% (inactive); in experiment [5], 88.4% (inactive) and 84.8% (inactive); in experiment [6] it was 93.8% (inactive) and 120% (inactive). For the same compound, the growth was 102% (inactive) and 96.5% (inactive) in [7]; 105% (inactive) and 101% (inactive) in experiment [8]; 102% (inactive) and 110% (inactive) in [9]; 108% (inactive) and 116% (inactive) in experiment [10]; 108% (inactive) and 105% (inactive) in experiment [11]; 106% (inactive) in [12]. The growth is 104% (inactive) and 86.9% (inactive) in [13]; 114% (inactive) and 112% (inactive) in experiment [14]; 106% (inactive) and 116% (inactive) in [15]; 111% (inactive) and 105% (inactive) in experiment [16]; 92.6% (inactive) and 94.9% (inactive) in experiment [17]; 99.6% (inactive) and 98.2% (inactive) in [18]. Besides, the growth in experiment [19] is 109% (inactive) and 103% (inactive).
Consider `CCOC(=O)NC(N)=O`, for which the growth in [1] is 103% (inactive) and 99% (inactive); in experiment [2], 99.8% (inactive) and 96.5% (inactive); in experiment [3], 93% (inactive) and 105% (inactive); in experiment [4] it was 105% (inactive) and 104% (inactive); in [5], 102% (inactive); in [6], 89.4% (inactive) and 103% (inactive). Besides, the growth in experiment [7] is 104% (inactive) and 107% (inactive); in [8] it was 97.3% (inactive) and 101% (inactive); in experiment [9], 110% (inactive) and 118% (inactive); in [10] it was 111% (inactive) and 119% (inactive); in [11] it was 90.7% (inactive) and 110% (inactive); in experiment [12], 93.3% (inactive). Further, the growth is 118% (inactive) and 102% (inactive) in experiment [13]; 114% (inactive) in experiment [14]; 106% (inactive) and 119% (inactive) in experiment [15]; 99.9% (inactive) and 93.2% (inactive) in experiment [16]; 95.6% (inactive) and 99.2% (inactive) in experiment [17]; 94% (inactive) and 97.1% (inactive) in experiment [18]. In [19], the growth was 101% (inactive).
`ON=C(C1CCCCC1)C1CCCCC1`: the growth in experiment [1] is 97.8% (inactive); in experiment [2], 102% (inactive); in [3], 93.2% (inactive); in [4], 108% (inactive); in experiment [5], 85.7% (inactive); in [6], 107% (inactive). Besides, the growth is 99.9% (inactive) in experiment [8]; 109% (inactive) in experiment [9]; 107% (inactive) in experiment [10]; 108% (inactive) in [11]; 91.9% (inactive) in experiment [12]; 95.3% (inactive) in experiment [13]. For the same compound, the growth is 109% (inactive) in [14]; 98.1% (inactive) in experiment [15]; 105% (inactive) in experiment [16]; 96.3% (inactive) in experiment [17]; 99.5% (inactive) in experiment [18]; 109% (inactive) in [19].
Consider `Nc1ccccc1SC(CC(=O)c1ccccc1)c1cccc([N+](=O)[O-])c1` (stereo not given), for which the growth in experiment [1] is 87.1% (inactive) and 90.4% (inactive); in experiment [3], 113% (inactive) and 96.1% (inactive); in experiment [4], 105% (inactive) and 100% (inactive); in [5], 95.9% (inactive); in [6], 84.4% (inactive) and 73.3% (inactive); in experiment [7], 95.1% (inactive) and 78.7% (inactive). In addition, the growth is 113% (inactive) and 91.8% (inactive) in experiment [8]; 102% (inactive) and 109% (inactive) in [9]; 113% (inactive) and 85.5% (inactive) in [10]; 61% (inactive) and 7.1% (active) in experiment [11]; 123% (inactive) and 86.7% (inactive) in experiment [12]; 86.4% (inactive) and 99.6% (inactive) in [13]. Further, the growth in experiment [14] was 104% (inactive) and 94.7% (inactive); in experiment [15], 101% (inactive) and 83.9% (inactive); in experiment [16] it was 83.1% (inactive) and 92.3% (inactive); in [17] it was 99.6% (inactive) and 105% (inactive); in experiment [18] it was 95% (inactive) and 87.7% (inactive); in experiment [19], 114% (inactive) and 89.9% (inactive).
Turning to `COc1cc2c(cc1O)C(=O)CCCC2`, the growth was 91.8% (inactive) in experiment [1]; 102% (inactive) in [2]; 102% (inactive) in experiment [3]; 103% (inactive) in experiment [4]; 82.9% (inactive) in experiment [5]; 94.9% (inactive) in [8]. The growth in experiment [9] was 143% (inactive); in [10], 117% (inactive); in experiment [11] it was 124% (inactive); in experiment [12] it was 108% (inactive); in experiment [13], 108% (inactive); in [14] it was 105% (inactive). The growth in experiment [15] was 90.3% (inactive); in experiment [16], 83.8% (inactive); in experiment [17], 99.6% (inactive); in [18], 121% (inactive); in experiment [19], 97.2% (inactive).
On to `N#CC1c2ccccc2C=CN1C(=O)c1ccccc1` (stereo not given), for which the growth in experiment [1] was 104% (inactive) and 112% (inactive); in [2] it was 103% (inactive) and 89.1% (inactive); in experiment [3] it was 105% (inactive) and 103% (inactive); in experiment [4], 106% (inactive) and 98.9% (inactive); in experiment [5], 75.5% (inactive); in experiment [6] it was 103% (inactive) and 91.7% (inactive). The growth in experiment [7] is 104% (inactive) and 107% (inactive); in experiment [8] it was 107% (inactive) and 102% (inactive); in experiment [9] it was 126% (inactive) and 157% (inactive); in [10], 108% (inactive) and 94.1% (inactive); in [11], 99.6% (inactive) and 112% (inactive); in experiment [12], 94.8% (inactive) and 108% (inactive). The growth is 96% (inactive) and 94.1% (inactive) in [13]; 136% (inactive) and 118% (inactive) in experiment [14]; 111% (inactive) and 84.8% (inactive) in experiment [15]; 101% (inactive) and 93.3% (inactive) in experiment [16]; 112% (inactive) and 86.6% (inactive) in experiment [17]; 103% (inactive) and 113% (inactive) in [18]. Moreover, the growth in [19] is 99.9% (inactive) and 98.7% (inactive).
